Measured values as given in PubChem BioAssay (NCATS).
Several values for one entry are separate records, joined by “and”; a condition that tells them apart may be missing. Equal values may be shown once. Inconclusive results are not listed. A number with no mark means an inactive call. Activity calls are given as the source filed them. The call rests on the fitted dose curve; in most records, active means well fitted inhibition curve with a large enough effect in the signal ratio, with a control signal flat (not every such curve was filed as active); inconclusive means small, poorly fitted or top-dose-only effect, or effect the other way, or a change in a side signal; inactive means no such curve, though single readings can be large or run the other way; the % refers to the signal ratio.

target: Retinoic acid receptor RXR-alpha (Homo sapiens) (UniProt P19793); assay: qHTS assay for small molecule antagonists of retinoid X receptor alpha signaling (AID 588546); settings: HEK293T RXRa-UAS-bla, beta-lactamase ratio, antagonist mode
Sequence (P19793 whole entry, looked up): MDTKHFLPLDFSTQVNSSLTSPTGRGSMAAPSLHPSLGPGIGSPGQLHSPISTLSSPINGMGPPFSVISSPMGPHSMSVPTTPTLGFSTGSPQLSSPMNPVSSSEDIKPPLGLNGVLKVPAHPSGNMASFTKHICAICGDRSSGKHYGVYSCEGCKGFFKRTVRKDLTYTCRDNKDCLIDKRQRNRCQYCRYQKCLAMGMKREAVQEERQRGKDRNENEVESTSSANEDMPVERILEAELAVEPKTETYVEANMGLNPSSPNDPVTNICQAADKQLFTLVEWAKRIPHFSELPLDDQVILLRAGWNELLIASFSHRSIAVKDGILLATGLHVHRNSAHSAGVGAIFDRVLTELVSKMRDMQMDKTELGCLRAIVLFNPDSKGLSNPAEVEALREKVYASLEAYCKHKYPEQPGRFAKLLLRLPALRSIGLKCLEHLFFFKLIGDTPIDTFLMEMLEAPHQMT
How it was run: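 Beta-lactamase reporter inhibition, read as CCF4 fluorescence ratio (ex 405, em 460/530 nm) after 2 h at RT. HEK293T UAS-bla cells, 2500/well, were stimulated with 9-cis-RA at 500 or 100 nM final alongside test compound for 18 h at 37 C.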
On the % scale 0 is the no-effect control and ±100 the full control effect; potency means the concentration at half of the fitted maximal effect.

SMILES | Potency | max response
O=c1c(-c2ccc(O)cc2)coc2cc(O)cc(O)c12 | 35.5 µM (active) | –
CC(C)C(=O)Nc1ccc([N+](=O)[O-])c(C(F)(F)F)c1 | – | -17.5% and 1.97%
O=C(c1ccc(OCCN2CCCCC2)cc1)c1c(-c2ccc(O)cc2)sc2cc(O)ccc12 | 25.1 µM (active) | –
Cn1c(=O)c2[nH]cnc2n(C)c1=O | – | -6.35%
NS(=O)(=O)c1cc2c(cc1Cl)NCNS2(=O)=O | – | 11.3% and 4.53%
COc1ccc2[nH]cc(CCNC(C)=O)c2c1 | – | 0.955% and -6.07% and -2.21%
NCCS(=O)(=O)O | – | -0.744%
Cn1c(=O)c2c(ncn2C)n(C)c1=O | – | -0.557% and -14.2%
Nc1ccn([C@H]2CC[C@@H](CO)O2)c(=O)n1 | – | -7.58% and 1.21%
Nc1c2c(nc3ccccc13)CCCC2 | – | -6.99%
Cc1cn([C@H]2C=C[C@@H](CO)O2)c(=O)[nH]c1=O | – | 0.606% and 10% and 8.08%
N[C@@H](Cc1c[nH]c2ccc(O)cc12)C(=O)O | – | 3.1%
CC(COc1ccccc1)N(CCCl)Cc1ccccc1 (stereo not given) | – | 13.6% and -11.7%
C[C@](N)(Cc1ccc(O)c(O)c1)C(=O)O | – | -26.4%
CCOC(=O)C(C)(C)Oc1ccc(Cl)cc1 | – | 3.43%
